In PubChem BioAssay (NCI) one finds growth data, which are given here for 18 molecules.

Some test systems named below: BT-549 breast; MDA-MB-435 melanoma; SW-620 colon; MCF7 breast; HCT-116 colon; KM12 colon; HCC-2998 colon.
Experiment in all cases: NCI-60 one-dose screen, 48 h (100 = growth as untreated, 0 = no growth, -100 = all killed)
Common to all, as to settings: 10 µM

Structures are written as SMILES. This is part of a sample that, as a whole, favours compounds with a hit. Of some 83,000 tested, about 20% had one in any assay.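 Note: values are percent growth. 100 is the growth of untreated cells, values between 100 and 0 indicate rising inhibition; between -100 and 0 indicates cell death.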 Unmarked numbers belong to inactive results. Calls of active or inactive are those of the source. How the source made its calls: active means growth percent below 10; inactive means the rest.

For `O=C1OCC2=C1C(c1cccc(Br)c1)c1cc3c(cc1N2CCO)CCC3` (stereo not given), the growth in the test with BT-549 breast was 15.7%; in the test on MDA-MB-435 melanoma it was -40% (active); with SW-620 colon, 17.5%; in the test on MCF7 breast, 21.4%; in the test with HCT-116 colon, 6.12% (active); in the test with KM12 colon, -47.5% (active).

Turning to `COc1ccc2c(c1)N(CCO)C1=C(C(=O)OC1)C2c1ccc(OC)c(OC)c1` (stereo not given), the growth is 64.2% in the test with BT-549 breast; -25.9% (active) with MDA-MB-435 melanoma; 17.5% in the test on SW-620 colon; 27.3% in the test with MCF7 breast; 26.7% in the test with HCT-116 colon; 18.7% in the test with KM12 colon.

For `CC(=O)/C(=C/c1ccccc1)C(=O)CC(C)C`, the growth with BT-549 breast is 98.8%; in the test with MDA-MB-435 melanoma it was 54.3%; in the test on SW-620 colon it was 24.7%; in the test with MCF7 breast, 50.4%; in the test on HCT-116 colon, 27.7%; in the test on HCC-2998 colon it was 105%. Also, the growth with KM12 colon was 72.2%.

`O=C(Nc1ccccc1)Nc1cccc(-n2cc(-c3ccncc3)c(-c3ccc(O)c(Cl)c3)n2)c1`: the growth in the test on BT-549 breast is 67.1%; in the test on MDA-MB-435 melanoma, 52.4%; in the test on SW-620 colon, 50.8%; in the test with MCF7 breast it was 32.5%; in the test with HCT-116 colon, 41.2%; in the test with HCC-2998 colon it was 44.2%. The growth in the test with KM12 colon was 32.6%.

As to `C[C@@H]1C=C2C(=O)O[C@@H]3CC[C@H](C1)[C@]23O`, the growth is 54.4% in the test on BT-549 breast; 57.7% with MDA-MB-435 melanoma; 48.8% in the test on SW-620 colon; 36.8% in the test with MCF7 breast; 48.7% with HCT-116 colon; 99.9% with HCC-2998 colon. Moreover, the growth with KM12 colon was 100%.

For the molecule `COc1cc2c(cc1OC)N(CCO)C1=C(C(=O)OC1)C2c1ccc(Cl)c(Cl)c1` (stereo not given), the growth with BT-549 breast is 89.4%; in the test with MDA-MB-435 melanoma it was 101%; with SW-620 colon, 102%; with MCF7 breast it was 95.8%; in the test with HCT-116 colon it was 97.7%; in the test with KM12 colon, 102%.

Regarding `COc1ccc(-n2c(SCc3cc(OC)c(OC)c(OC)c3)nc3ccc(C)cc3c2=O)cc1`, the growth with BT-549 breast was 71.5%; with MDA-MB-435 melanoma it was -4.51% (active); in the test with SW-620 colon, 49.3%; in the test with MCF7 breast, 24.8%; in the test on HCT-116 colon, 35%; in the test on HCC-2998 colon, 75.7%. For the same molecule, the growth with KM12 colon was 35.4%.

As for `O=C(NC(Cc1ccc(O)cc1)C(=O)N=Nc1c(O)[nH]c2ccccc12)c1ccccc1` (stereo not given), the growth in the test on BT-549 breast was 102%; in the test with MDA-MB-435 melanoma, 103%; with SW-620 colon it was 96.4%; in the test with MCF7 breast it was 103%; with HCT-116 colon, 99.3%; with KM12 colon, 99.2%.

With `Cc1cc(N(CCCNc2ccnc3cc(Cl)ccc23)Cc2ccc3c(c2)OCO3)nc(N2CCCCC2)n1`, the growth in the test with BT-549 breast was -24% (active); in the test on MDA-MB-435 melanoma it was -74.6% (active); with SW-620 colon it was -39.4% (active); in the test with MCF7 breast, -14.3% (active); with HCT-116 colon, -43.9% (active); in the test with HCC-2998 colon, -57.6% (active). In the test on KM12 colon, the growth was 10.4%.

As for `O=[N+]([O-])c1ccc(Oc2cc(Cl)c(Cl)cc2Cl)c(C(F)(F)F)c1`, the growth in the test with BT-549 breast is 110%; with MDA-MB-435 melanoma, 95.6%; in the test on SW-620 colon, 106%; in the test on MCF7 breast it was 97.9%; with HCT-116 colon, 102%; with HCC-2998 colon, 123%. The growth in the test with KM12 colon is 101%.

For `COc1ccc(-c2nn(-c3cccc(NC(=O)Nc4ccccc4)c3)cc2-c2ccncc2)cc1Cl`, the growth with BT-549 breast was -40.9% (active); in the test on MDA-MB-435 melanoma, -66.5% (active); in the test on SW-620 colon it was -19.7% (active); in the test with MCF7 breast it was 0.285% (active); in the test on HCT-116 colon it was 5.36% (active); with HCC-2998 colon, -71.1% (active). Besides, the growth in the test on KM12 colon was -16.2% (active).

In the case of `O=C(Nc1nc(-c2ccccc2Cl)cs1)c1cc(-c2ccc(Cl)cc2)nc2ccc(Cl)cc12`, the growth in the test on BT-549 breast was -9.33% (active); with MDA-MB-435 melanoma, -46.9% (active); with SW-620 colon, 26.7%; with MCF7 breast it was 11.2%; in the test on HCT-116 colon, 6.81% (active); in the test with HCC-2998 colon, 90.7%. Moreover, in the test on KM12 colon, the growth is 12.4%.

With `Nc1nc(-c2ccccc2Cl)cc(-c2ccc(Cl)cc2Cl)n1`, the growth in the test on BT-549 breast is 75.3%; in the test with MDA-MB-435 melanoma, 0.0733% (active); with SW-620 colon, 39%; in the test with MCF7 breast it was 45.7%; with HCT-116 colon it was 33%; in the test on HCC-2998 colon, 83.6%. Besides, the growth with KM12 colon was 53.8%.

With `COc1ccc2c(c1)sc1nc(-c3ccccc3)c(-c3cccnc3)n12`, the growth with BT-549 breast is 85.1%; in the test on MDA-MB-435 melanoma, 99.4%; with SW-620 colon it was 97.5%; with MCF7 breast, 102%; in the test on HCT-116 colon, 78.5%; in the test on KM12 colon, 106%.

In the case of `O=C1OCC2=C1C(c1cccc(Cl)c1)c1cc3c(cc1N2CCO)OCCO3` (stereo not given), the growth in the test on BT-549 breast is 32.4%; in the test on MDA-MB-435 melanoma it was -42.1% (active); in the test on SW-620 colon, 18.7%; with MCF7 breast, 18%; in the test on HCT-116 colon, 6.21% (active); in the test with KM12 colon, -32.8% (active).

`O=[P@@]1(c2ccccc2)O[C@H](COCc2ccccc2)[C@@H](OCc2ccccc2)[C@H](OCc2ccccc2)[C@H]1O`: the growth with BT-549 breast is 56.9%; in the test on MDA-MB-435 melanoma, 95.6%; with SW-620 colon, 104%; in the test on MCF7 breast it was 51%; with HCT-116 colon it was 69.8%; in the test on HCC-2998 colon, 103%. The growth in the test with KM12 colon was 98.1%.

Turning to `COc1cc2cc3c(nc2cc1OC)CCN3Cc1ccc(NC(=O)Nc2cc(C(F)(F)F)cc(C(F)(F)F)c2)cc1`, the growth with BT-549 breast was 106%; with MDA-MB-435 melanoma, 76.4%; in the test on SW-620 colon, 88.3%; in the test with MCF7 breast, 49.3%; in the test with HCT-116 colon it was 66.7%; with HCC-2998 colon, 83.4%. Moreover, the growth with KM12 colon is 68.6%.

As for `O=C1/C(=C/c2ccc([N+](=O)[O-])s2)Oc2ccccc21`, the growth was -83.2% (active) in the test with BT-549 breast; -58.1% (active) in the test on MDA-MB-435 melanoma; -61.3% (active) in the test with SW-620 colon; 1.53% (active) in the test with MCF7 breast; -45.4% (active) with HCT-116 colon; -71.4% (active) in the test with HCC-2998 colon. Moreover, the growth in the test with KM12 colon was -58.9% (active).
